The panel holds about 83,000 compounds, 20% with a hit somewhere; the sample as a whole holds those more often.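 Interpretation: 100, growth as untreated; towards 0, rising growth inhibition; 0, no net growth; 0 to -100, cell death. Compounds scoring below 10 were considered active.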 Values without a mark were called inactive. The source made the active and inactive calls.

Some test systems named below: NCI-H23 lung; NCI-H226 lung; NCI-H322M lung; HOP-62 NSCLC; NCI-H460 lung; HOP-92 NSCLC; A549/ATCC NSCLC; 786-0 renal; COLO 205 colon; DU-145 prostate; K-562 leukemia; MALME-3M melanoma; MDA-MB-231 breast; RXF 393 renal; SF-268 CNS; SF-295 CNS; SF-539 CNS; UACC-257 melanoma; M14 melanoma.
What all share (assay): NCI-60 one-dose screen, 48 h (100 = growth as untreated, 0 = no growth, -100 = all killed)
What all share (settings): 10 µM unless noted

As to `COc1ccc2c(c1)[n+](=O)c(C(=O)/C=C/c1cc(OC)c(OC)c(OC)c1)c(C)n2[O-]`, the growth was 65.9% with NCI-H23 lung; 79.1% in the assay on NCI-H226 lung; 81.3% in the assay on NCI-H322M lung; 101% in the assay on HOP-62 NSCLC; 44.7% in the assay with NCI-H460 lung; 63.7% in the assay on HOP-92 NSCLC. The growth in the assay on A549/ATCC NSCLC is 74.1%; with 786-0 renal, 70.9%; in the assay on COLO 205 colon, 58.9%; with DU-145 prostate, 47.6%; in the assay on K-562 leukemia it was 35.4%; in the assay with MALME-3M melanoma, 91.8%. The growth is 67.9% in the assay with MDA-MB-231 breast; 48.6% with RXF 393 renal; 56.3% with SF-268 CNS; 87.5% in the assay on SF-295 CNS; 81.9% in the assay with SF-539 CNS; 80.5% in the assay with UACC-257 melanoma. The growth with M14 melanoma is 80.1%.
As for `N#Cc1c(-c2ccccc2)cc(-c2ccccc2)n(CCCCC(=O)O)c1=O`, the growth is 90% in the assay on NCI-H23 lung; 91% in the assay on NCI-H226 lung; 98.6% in the assay on NCI-H322M lung; 90.9% in the assay with HOP-62 NSCLC; 102% in the assay with NCI-H460 lung; 93.7% with HOP-92 NSCLC. Also, the growth in the assay with A549/ATCC NSCLC was 94.7%; with 786-0 renal it was 93.7%; in the assay with COLO 205 colon it was 108%; with DU-145 prostate, 107%; in the assay on K-562 leukemia it was 80.8%; with MALME-3M melanoma it was 87.8%. Further, the growth in the assay on MDA-MB-231 breast was 91%; with RXF 393 renal it was 89.7%; in the assay on SF-268 CNS, 94%; in the assay with SF-295 CNS, 82.8%; in the assay on SF-539 CNS it was 93.5%; with UACC-257 melanoma, 94.1%. Moreover, in the assay on M14 melanoma, the growth is 86.4%.
In the case of `COc1cc(/C=C2\CN(S(=O)(=O)c3ccc(C)cc3)C/C(=C\c3cc(CN4CCOCC4)c(O)c(OC)c3)C2=O)cc(CN2CCOCC2)c1O`, the growth was -57.1% (active) with NCI-H23 lung; -40.2% (active) with NCI-H226 lung; -15.6% (active) with NCI-H322M lung; -16% (active) in the assay on HOP-62 NSCLC; -46.9% (active) in the assay with NCI-H460 lung; -30.3% (active) in the assay with HOP-92 NSCLC. In addition, the growth in the assay on A549/ATCC NSCLC was 19.4%; in the assay on 786-0 renal, -54.3% (active); with COLO 205 colon, -25.5% (active); with DU-145 prostate, 29.1%; in the assay on K-562 leukemia it was 10.4%; in the assay on MALME-3M melanoma, -25.7% (active). Also, the growth in the assay on MDA-MB-231 breast is 5.67% (active); with RXF 393 renal, -87.3% (active); in the assay with SF-268 CNS, 7.91% (active); in the assay on SF-295 CNS it was -34.1% (active); in the assay with SF-539 CNS, -3.63% (active); with UACC-257 melanoma it was -28.6% (active). Moreover, the growth in the assay with M14 melanoma was -40.5% (active).
Regarding `CC(=O)N1N=C(c2ccc3c(c2)OCO3)CC1c1c(C)nn(-c2ccccc2)c1N(C)Cc1ccccc1` (configuration not stated), the growth with NCI-H23 lung was 86.9%; in the assay with NCI-H226 lung, 76.3%; in the assay on NCI-H322M lung, 89.6%; in the assay with HOP-62 NSCLC, 77.1%; with NCI-H460 lung, 79.1%; in the assay on HOP-92 NSCLC, 46.1%. In addition, the growth was 50.6% with A549/ATCC NSCLC; 85.5% in the assay with 786-0 renal; 79.3% with COLO 205 colon; 94.6% with DU-145 prostate; 56.5% with K-562 leukemia; 84.8% in the assay with MALME-3M melanoma. In addition, the growth in the assay with MDA-MB-231 breast is 81%; with RXF 393 renal, 79.2%; in the assay with SF-268 CNS it was 74.4%; with SF-295 CNS, 68.9%; in the assay with SF-539 CNS, 94.5%; in the assay on UACC-257 melanoma it was 56.7%. Moreover, the growth with M14 melanoma was 77.2%.
As to `Cc1ccc(C(=O)Cc2ccccc2)c(O)c1`, the growth with NCI-H23 lung is 101%; with NCI-H226 lung it was 102%; with NCI-H322M lung, 77.6%; in the assay on HOP-62 NSCLC, 104%; with NCI-H460 lung, 111%; with HOP-92 NSCLC it was 87.3%. Besides, the growth was 102% in the assay with A549/ATCC NSCLC; 112% in the assay with 786-0 renal; 109% in the assay with COLO 205 colon; 101% in the assay with DU-145 prostate; 98.8% with K-562 leukemia; 115% with MALME-3M melanoma. Further, the growth with MDA-MB-231 breast was 103%; in the assay on RXF 393 renal, 115%; in the assay with SF-268 CNS it was 97.6%; in the assay with SF-295 CNS it was 107%; in the assay with SF-539 CNS, 102%; in the assay on UACC-257 melanoma, 108%. For the same compound, the growth in the assay on M14 melanoma is 110%.
In the case of `COc1cc(C(=O)/C=C/c2cccc(Nc3ccnc4cc(Cl)ccc34)c2)cc(OC)c1OC`, the growth in the assay with NCI-H23 lung is 11.1%; in the assay on NCI-H226 lung it was -18.7% (active); in the assay with NCI-H322M lung it was 8.86% (active); in the assay on HOP-62 NSCLC, -76.8% (active); with NCI-H460 lung it was 4% (active); in the assay on HOP-92 NSCLC, 16.3%. Further, the growth in the assay with A549/ATCC NSCLC was -38.7% (active); with 786-0 renal, -74.1% (active); with COLO 205 colon it was -36.1% (active); with DU-145 prostate, -0.714% (active); in the assay on K-562 leukemia, -6.81% (active); in the assay on MALME-3M melanoma it was 9.8% (active). In addition, the growth in the assay on MDA-MB-231 breast was -5.45% (active); with RXF 393 renal, -71.9% (active); in the assay on SF-268 CNS, -16.6% (active); in the assay on SF-295 CNS, 3.06% (active); in the assay on SF-539 CNS it was -46.1% (active); in the assay with UACC-257 melanoma it was 30.6%. Moreover, in the assay with M14 melanoma, the growth is -11.6% (active).
For `N#CC(C#N)C(C#N)C#N`, the growth in the assay on NCI-H23 lung is 97.7%; in the assay with NCI-H226 lung it was 99.9%; in the assay on NCI-H322M lung, 103%; in the assay on HOP-62 NSCLC it was 90.9%; with NCI-H460 lung, 105%; with HOP-92 NSCLC, 102%. For the same compound, the growth is 79% with A549/ATCC NSCLC; 101% with 786-0 renal; 99.3% with COLO 205 colon; 112% with DU-145 prostate; 105% in the assay with K-562 leukemia; 114% with MALME-3M melanoma. Also, the growth is 108% in the assay on MDA-MB-231 breast; 110% with RXF 393 renal; 104% in the assay on SF-268 CNS; 102% in the assay with SF-295 CNS; 105% in the assay on SF-539 CNS; 85.7% with UACC-257 melanoma. In addition, in the assay on M14 melanoma, the growth is 99.7%.
In the case of `COc1cccc(N2CCN(c3cccc(C)n3)CC2)c1`, the growth in the assay with NCI-H23 lung was 103%; in the assay with NCI-H226 lung it was 105%; in the assay with NCI-H322M lung, 103%; in the assay with HOP-62 NSCLC, 87.7%; in the assay on NCI-H460 lung, 117%; with HOP-92 NSCLC, 79.2%. The growth with A549/ATCC NSCLC is 95.6%; in the assay with 786-0 renal, 99.6%; with COLO 205 colon, 123%; with DU-145 prostate it was 106%; in the assay on K-562 leukemia it was 85.2%; with MALME-3M melanoma, 102%. Further, the growth with MDA-MB-231 breast is 101%; in the assay with RXF 393 renal, 76.4%; in the assay with SF-268 CNS, 129%; with SF-295 CNS, 83.2%; in the assay with SF-539 CNS, 101%; in the assay with UACC-257 melanoma, 97.7%. The growth with M14 melanoma is 89.9%.

(Values after PubChem BioAssay (NCI).)
